Measurements: PubChem BioAssay (NCI)
This is part of a sample that, as a whole, favours compounds with a hit. Of some 79,000 tested, about 15% had one in any assay. The source made the active and inactive calls. Rule as the data show it: active = growth inhibition above about 70%; inactive = the rest.

Assays:
[1] = NCI Yeast Anticancer Drug Screen. Data for the rad50 strain (AID 155);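 also: 0% = growth of vehicle-only cultures of the same strain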; conditions: S. cerevisiae rad50 strain growth inhibition; at 50.0 µM; hits give high values
Procedure, shortened: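 DNA repair mutant yeast, compound exposure, growth read-out; inhibition is taken relative to vehicle.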

[2] = NCI Yeast Anticancer Drug Screen. Data for the mec2-1 strain (AID 157); conditions: S. cerevisiae mec2-1 strain, at 50.0 µM, hits give high values
Procedure, shortened: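 Mutant yeast (mec2-1) grown with compound; growth inhibition relative to vehicle control reported.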

[3] = NCI Yeast Anticancer Drug Screen. Data for the sgs1 mgt1 strain (AID 161);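 also: 0% = growth of cultures given vehicle only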; conditions: S. cerevisiae sgs1 mgt1 strain, at 50.0 µM, hits give high values
Procedure, shortened: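 Growth of a repair-deficient yeast mutant was monitored after compound treatment and expressed as inhibition relative to vehicle-treated cultures.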

[4] = NCI Yeast Anticancer Drug Screen. Data for the cln2 rad14 strain (AID 165);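 also: 0% = growth equal to vehicle treated cultures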; conditions: S. cerevisiae cln2 rad14 strain, at 50.0 µM, hits give high values
Procedure, shortened: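 Readout is yeast growth inhibition versus vehicle-treated controls, using a strain with cln2 and rad14 alterations exposed to compound.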

[5] = NCI Yeast Anticancer Drug Screen. Data for the bub3 strain (AID 167); conditions: S. cerevisiae bub3 mutant strain, at 50.0 µM, hits give high values
Procedure, shortened: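 In this screen, a yeast mutant lacking normal mitotic checkpoint function is challenged with compound. Relative growth versus vehicle gives the inhibition value.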

[6] = NCI Yeast Anticancer Drug Screen. Data for the mlh1 rad18 strain (AID 175); conditions: S. cerevisiae mlh1 rad18 strain growth inhibition; at 50.0 µM; hits give high values
Procedure, shortened: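 Genetically defined yeast (DNA repair-deficient) exposed to compounds; growth inhibition determined relative to vehicle.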

Measured: growth inhibition

O=C1CCSCCC(=O)Nc2ccccc2N1
inactive: [1] 3.6% | [2] 0.85% | [3] 16.6% | [4] 20.4% | [5] 17.9% | [6] -65.4%

CCc1cc2c(cc1/C(C)=N/N=C(\C)c1cc3c(cc1CC)C(C)(C)CCC3(C)C)C(C)(C)CCC2(C)C
inactive: [1] -27.1% | [2] -1.8% | [3] -9.3% | [4] -30.6% | [5] 9.95% | [6] -15.5%

C/C(CC(=O)Nc1ccccc1[N+](=O)[O-])=N\NC(N)=O
inactive: [1] 14.1% | [2] -15.8% | [3] -18.1% | [4] 27.4% | [5] -23.1% | [6] -2.9%

COC(=O)c1ccc([N+](=O)[O-])cc1C(=O)OC
inactive: [1] 4.85% | [2] -16.7% | [3] -42.1% | [4] -12.3% | [5] -52.8% | [6] -3.2%

N#CCCc1c(-c2ccccc2)nc(N)[nH]c1=O
inactive: [1] 2.35% | [2] 0.85% | [3] 2.75% | [4] -38.4% | [5] -14.6% | [6] -9.75%

CCCCCCCCCCOC(=O)Nc1cccc(O)c1
active: [2] 92.8% | [3] 95.4% | [5] 96.9% | [6] 86.5%
inactive: [1] 29.8% | [4] 18.9%

CC(=O)N1CCc2ccccc2C1C1NCCc2ccccc21 (centres undefined)
inactive: [1] 14.4% | [2] 8.95% | [3] 13.1% | [4] -0.15% | [5] 1.05% | [6] 5.9%

O=C(Nc1ccccc1Cl)NC1CCCCC1
inactive: [1] 5.1% | [2] -0.55% | [3] 5.35% | [4] 18.7% | [5] 17.1% | [6] 5.8%

CCN(CC)c1ccc(/C=C2\CCc3ccc([N+](=O)[O-])cc3C2=O)cc1
inactive: [1] 1.95% | [2] -14.7% | [3] 6.2% | [4] -3.75% | [5] 3.8% | [6] -7.95%

CN1CCCC1c1cccnc1.O=C(O)c1ccccc1O.O=C([O-])c1ccccc1[OH2+].O=C([O-])c1ccccc1[OH2+].O=C([O-])c1ccccc1[OH2+].[Mn+2] (centres undefined)
inactive: [1] 1.55% | [2] -14.2% | [3] -10.3% | [4] -29.6% | [5] -45.8% | [6] 7.3%

CCNC1=C(C(=O)OCC)C(=O)CO1
inactive: [1] 34% | [2] 15.9% | [3] 24.2% | [4] 9.95% | [5] 0.3% | [6] -0.1%

C[Si](C)(C)Nc1ncnc2c1ncn2[Si](C)(C)C
inactive: [1] 14.6% | [2] 4.85% | [3] 21.6% | [4] -9.3% | [5] 2.85% | [6] 7.05%

CCCCCCCC(=O)NNCc1ccccc1
inactive: [1] -16.1% | [2] 33.2% | [3] 15.6% | [4] 3.35% | [5] 15.9% | [6] 6.9%

CCOC(=O)CCC1(C(=O)OCC)CCCCC1=O (centres undefined)
inactive: [1] -16.9% | [2] -20.4% | [3] -48.5% | [4] -16.9% | [5] -25.4% | [6] -23.1%

Cc1cc(Cl)c(Cl)cc1NC(=O)c1ccc(Cl)cc1Cl
inactive: [1] 2.85% | [2] 6.9% | [3] 1.25% | [4] -0.95% | [5] -1.3% | [6] 17.6%

NC(CC(=O)O)c1ccc(Cl)cc1 (centres undefined)
inactive: [1] -22.5% | [2] -23.3% | [3] -14.4% | [4] -8.3% | [5] 0.3% | [6] 7%

COc1ccc(-n2c(=O)c(N=Nc3ccccc3)c(O)n(-c3ccccc3OC)c2=S)cc1
inactive: [1] 39.5% | [2] -13.6% | [3] 40.5% | [4] -13.7% | [5] 8.95% | [6] 15.3%

CC1CCOC(c2ccc(O)cc2)O1 (centres undefined)
inactive: [1] -4.05% | [2] -13.1% | [3] -4.65% | [4] -29.3% | [5] -14.4% | [6] -3.75%

Cc1ccsc1/C=N/Nc1cc(C)c2ccccc2n1
inactive: [1] 41.4% | [2] -6.25% | [3] 40% | [4] 35.8% | [5] 26.6% | [6] 16.2%
